Results on 31 compounds are retold here after ChEMBL document CHEMBL4513146, “CO-ADD screening of Karazin Kharkiv National University (Ukraine) compounds”.

One test concerns Klebsiella pneumoniae. Particulars: Concentration 32 ug.mL-1;; ASSAY_TEST Inhibition of Bacterial Growth; detection method Absorption (OD600); MEDIA CAMHB; plate type 384well; NBS; CORNING #3640; time 18 hr.
The test system of the next test is Candida albicans. The note with it: Concentration 32 ug.mL-1; ASSAY_TEST Inhibition of Fungal Growth; detection method Absorption (OD530).
In another test the test system is Cryptococcus neoformans. The note with it: Concentration 32 ug.mL-1; ASSAY_TEST Inhibition of Fungal Growth; detection method Resazurin; Absorption (OD600-OD570); plate type 384well; NBS; CORNING #3640. In general terms: The colour change of resazurin is a common sign of viable cells or microbes.

Results with a measured potency or affinity are listed apart.

One may read the Inhibition as the change of the read-out against control, counted positive when it falls. As to `CSc1cccc(NC(=O)Cn2nc3ccc(SC4CCCCC4)nn3c2=O)c1`, the figures for the Inhibition in the test with Klebsiella pneumoniae, with Candida albicans and in the test with Cryptococcus neoformans were 4.23%, 0.23% and -8.34%, respectively.
The corresponding values for `Cc1cc(C)cc(Nc2nc(C)cc3nn(CC(=O)Nc4cccc(Cl)c4)c(=O)n23)c1` are 7.28%, 4.92% and -8.23%.
In the same order, the values of `O=c1c2sccc2n2c(=O)n(Cc3cccc(F)c3)nc2n1Cc1cccs1` are -6.06%, 36.13% and -19.84%.
Turning to `CCOc1ccc(NC(=O)Cn2nc3c(N4CCCC4)nccn3c2=O)cc1`, the results for the Inhibition with Klebsiella pneumoniae, with Candida albicans and in the test with Cryptococcus neoformans were 9.68%, 0.82% and -8.38%, respectively.
In the same order, the values of `O=C(CSc1nnc2c(=O)n(-c3ccccc3)ccn12)Nc1ccc(Cl)cc1` are 8.54%, 0.98% and -17.38%.
The corresponding values for `O=C(Cn1nc2c(Sc3cccc(F)c3)nccn2c1=O)Nc1cccc(Br)c1` are 7.1%, -0.26% and -2.48%.
In the same order, the values of `O=C(Cn1nc2c3sc(N4CCCC4)nc3ncn2c1=O)Nc1ccccc1Br` are 2.42%, 1.39% and -9.14%.
For `O=c1c2nn(Cc3ccc(F)cc3)c(=O)n2ccn1-c1ccccc1`, the Inhibition is given as 9.86% with Klebsiella pneumoniae, 2.87% with Candida albicans and -6.47% with Cryptococcus neoformans.
For the compound `COc1ccc(-c2cc3c4nn(CC(=O)Nc5ccc6c(c5)OCO6)c(=O)n4ccn3n2)cc1`, the Inhibition was 2.73% with Klebsiella pneumoniae, 15.19% with Candida albicans and -14.04% in the test on Cryptococcus neoformans.
For `COc1ccc(CNC(=O)Cn2nc3c(N4CCN(c5ccccc5C)CC4)nccn3c2=O)cc1`, the Inhibition is given as -11.16% in the test on Klebsiella pneumoniae, 37.75% with Candida albicans and -4.67% with Cryptococcus neoformans.
The corresponding values for `COc1ccc(NC(=O)C(C)Sc2nnc3c(=O)n(-c4ccc(C)c(C)c4)ccn23)cc1` (stereo not drawn) are 12.32%, -1.2% and -9%.
In the case of `COc1cccc(-n2ccn3c(SCc4ccc(Cl)cc4)nnc3c2=O)c1`, the Inhibition was 9.45% in the test on Klebsiella pneumoniae, 2.03% with Candida albicans and -6.31% in the test with Cryptococcus neoformans.
In the same order, the values of `Cc1ccc(-c2ccc3nn(CC(=O)Nc4ccc(Br)cc4F)c(=O)n3n2)cc1` are 9.08%, 3.52% and -13.83%.
The corresponding values for `CCOc1ccc(-n2ccn3c(SCC(=O)c4cccc(OC)c4)nnc3c2=O)cc1` are 9.6%, 2.55% and -9.06%.
As for `Cc1cc(C)c(NC(=O)Cn2nc3c4cc(-c5ccc(F)cc5)nn4ccn3c2=O)c(C)c1`, the Inhibition in the test with Klebsiella pneumoniae is 17.22%; in the test on Candida albicans it was 18.72%; with Cryptococcus neoformans, -19.36%.
The corresponding values for `Cc1nnc2ccc(S(=O)(=O)N(Cc3ccccc3F)c3ccc(Cl)cc3)cn12` are -3.84%, 0.4% and -8.97%.
In the same order, the values of `CCOC(=O)N1CCN(C(=O)CCc2nnc3c4cc(-c5ccccc5)nn4ccn23)CC1` are 14.35%, 1.03% and -14.62%.
In the same order, the values of `CCOc1ccc(NC(=O)Cn2nc3ccc(Sc4cccc(F)c4)nn3c2=O)cc1` are 0.85%, 6.64% and -8.03%.
As to `O=c1c2sccc2n2c(=O)n(Cc3ccc(F)cc3)nc2n1CCc1ccccc1`, the Inhibition is 5.57% in the test with Klebsiella pneumoniae, 0.78% in the test with Candida albicans and -5% with Cryptococcus neoformans.
The corresponding values for `Cc1ccc(NC(=O)Cn2nc3ccc(SC(C)C)nn3c2=O)c(C)c1` are 11.09%, 2.8% and -5.46%.
In the same order, the values of `O=C(Cn1nc2c(N3CCOCC3)nccn2c1=O)Nc1cc(C(F)(F)F)ccc1Cl` are 12.08%, 2.84% and -4.39%.
Regarding `Cc1ccc(NC(=O)CSc2nnc3n(CC4CCCO4)c(=O)c4sccc4n23)cc1F` (stereo not drawn), the Inhibition was 6.62% in the test on Klebsiella pneumoniae, -2.27% in the test on Candida albicans and -15.18% in the test with Cryptococcus neoformans.
As for `Cc1ccc(Oc2nccn3c(=O)n(CC(=O)N4CCN(c5ccccc5F)CC4)nc23)cc1`, the Inhibition with Klebsiella pneumoniae is recorded as 13.64%; in the test on Candida albicans, -0.66%; in the test with Cryptococcus neoformans, -23.01%.
In the same order, the values of `COc1cc(NC(=O)Cn2nc3c4c5c(sc4ncn3c2=O)CCCC5)cc(OC)c1` are 4.67%, 7.26% and -16.68%.
In the same order, the values of `COc1ccc(-c2nc(CSc3nc4ccccc4n4c(C(C)C)nnc34)c(C)o2)cc1OC` are -2.06%, 3.02% and -7.98%.
As for `Cc1ccc(C(=O)CSc2nnc3c(=O)n(-c4ccc(F)cc4)ccn23)c(C)c1`, the results for the Inhibition in the test on Klebsiella pneumoniae, in the test on Candida albicans and with Cryptococcus neoformans were 5.21%, 2.78% and -8.55%, respectively.
The corresponding values for `N#Cc1cccc(NC(=O)Cn2nc3c4cc(-c5ccc(Cl)cc5)nn4ccn3c2=O)c1` are 3.5%, 20.48% and -13.1%.
The corresponding values for `CCc1nnc2c(SCC(=O)Nc3ccc(OC)c(Cl)c3)nc3ccccc3n12` are 11.84%, 5.38% and -21.55%.
The corresponding values for `CCOc1ccc(NC(=O)Cn2nc3ccc(-c4ccccc4)nn3c2=O)cc1` are 6.87%, 4.93% and -6.8%.
`Cc1ccc(NC(=O)Cn2nc3ccc(-c4ccc(Cl)cc4)nn3c2=O)cc1F`: the Inhibition in the test on Klebsiella pneumoniae is 2.59%; in the test on Candida albicans, -1.16%; in the test on Cryptococcus neoformans, -2.55%.
In the case of `COc1cc(NC(=O)Cn2nc3ccc(C(=O)NCc4ccccc4)cn3c2=O)cc(OC)c1OC`, the Inhibition is 1.38% in the test with Klebsiella pneumoniae, 5.58% with Candida albicans and -8.4% in the test on Cryptococcus neoformans.
